Screen size: about 5,500 compounds; about 2,000 (36%) were called active. Inconclusive results (about 18%) are left out. Rule as the data show it: active = normalized growth mostly below about 0.91 (no sharp cut-off); inconclusive = no clear call, values can overlap the other calls; inactive = mostly above about 0.92. The list shows a part of the results.
Assay: chemical genetic growth profiling, strain panel (AID 1159580);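 also: tested at 20 µM; growth read once vehicle control cultures reached saturation at 30 °C; 1 = growth at the plate median or of vehicle wells; lower values mean less growth of the strain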
Settings: S. cerevisiae deletion strains, growth OD

Measured: normalized growth

C/C(Cc1nnn(-c2cc(C)on2)n1)=N/OC(=O)Nc1ccc(Cl)cc1
active: locus YHR030C, strain SLT2, stronger effect = lower value 0.733 | locus YJR066W, strain TOR1 (second series), stronger effect = lower value 0.6 | locus YLR113W, strain HOG1, stronger effect = lower value 0.826
inactive: locus YAR019C, strain CDC15, stronger effect = lower value 0.989 | locus YBL105C, strain PKC1, stronger effect = lower value 0.978 | locus YBR135W, strain CKS1, stronger effect = lower value 0.988 | locus YBR136W, strain MEC1, stronger effect = lower value 0.985 | locus YBR160W, strain CDC28, stronger effect = lower value 0.993 | locus YDL017W, strain CDC7, stronger effect = lower value 0.974 | locus YDL028C, strain MPS1, stronger effect = lower value 0.989 | locus YDL101C, strain DUN1, stronger effect = lower value 1 | locus YDL108W, strain KIN28, stronger effect = lower value 0.982 | locus YDL132W, strain cdc53, stronger effect = lower value 0.975 | locus YDL214C, strain PRR2, stronger effect = lower value 0.956 | locus YDR052C, strain DBF4, stronger effect = lower value 0.988 | locus YDR054C, strain cdc34, stronger effect = lower value 0.975 | locus YDR226W, strain ADK1, stronger effect = lower value 0.97 | locus YDR477W, strain SNF1, stronger effect = lower value 0.899 | locus YER123W, strain YCK3, stronger effect = lower value 0.954 | locus YER133W, strain GLC7, stronger effect = lower value 0.95 | locus YFL009W, strain cdc4, stronger effect = lower value 0.98 | locus YFL029C, strain CAK1, stronger effect = lower value 0.992 | locus YFR003C, strain YPI1, stronger effect = lower value 0.979 | locus YFR019W, strain FAB1, stronger effect = lower value 0.989 | locus YFR028C, strain CDC14, stronger effect = lower value 0.975 | locus YGR040W, strain KSS1, stronger effect = lower value 0.941 | locus YGR052W, strain FMP48, stronger effect = lower value 0.971 | locus YGR092W, strain DBF2, stronger effect = lower value 0.877 | locus YHR079C, strain IRE1, stronger effect = lower value 0.754 | locus YHR082C, strain KSP1, stronger effect = lower value 1.05 | locus YHR205W, strain SCH9, stronger effect = lower value 0.787 | locus YIL147C, strain SLN1, stronger effect = lower value 0.973 | locus YJL095W, strain BCK1, stronger effect = lower value 0.793 | locus YJL128C, strain PBS2, stronger effect = lower value 0.921 | locus YJL157C, strain FAR1, stronger effect = lower value 0.956 | locus YJR016C, strain ILV3, stronger effect = lower value 0.977 | locus YJR066W, strain TOR1, stronger effect = lower value 0.992 | locus YKL048C, strain ELM1, stronger effect = lower value 0.994 | locus YKL067W, strain YNK1, stronger effect = lower value 0.946 | locus YKL101W, strain HSL1, stronger effect = lower value 0.929 | locus YKL193C, strain SDS22, stronger effect = lower value 0.977 | locus YKL203C, strain TOR2, stronger effect = lower value 1.03 | locus YLR133W, strain CKI1, stronger effect = lower value 0.96 | locus YLR403W, strain SFP1, stronger effect = lower value 0.933 | locus YML070W, strain DAK1, stronger effect = lower value 0.944 | locus YMR001C, strain CDC5, stronger effect = lower value 0.983 | locus YMR205C, strain PFK2 (second series), stronger effect = lower value 0.936 | locus YMR277W, strain FCP1, stronger effect = lower value 0.978 | locus YNL006W, strain LST8, stronger effect = lower value 0.98 | locus YNL020C, strain ARK1, stronger effect = lower value 0.923 | locus YNL161W, strain CBK1, stronger effect = lower value 0.973 | locus YNL183C, strain NPR1, stronger effect = lower value 0.977 | locus YNL207W, strain RIO2, stronger effect = lower value 0.981 | locus YNL222W, strain SSU72, stronger effect = lower value 0.993 | locus YNL307C, strain MCK1 (second series), stronger effect = lower value 0.907 | locus YOL078W, strain AVO1, stronger effect = lower value 0.986 | locus YOL136C, strain PFK27, stronger effect = lower value 0.946 | locus YOR061W, strain CKA2, stronger effect = lower value 0.988 | locus YOR119C, strain RIO1, stronger effect = lower value 1.01 | locus YOR231W, strain MKK1, stronger effect = lower value 0.954 | locus YOR329C, strain SCD5, stronger effect = lower value 0.982 | locus YPL031C, strain PHO85, stronger effect = lower value 0.924 | locus YPL153C, strain RAD53, stronger effect = lower value 0.953 | locus YPL204W, strain HRR25, stronger effect = lower value 0.954 | locus YPL209C, strain IPL1, stronger effect = lower value 0.985 | locus YPL256C, strain CLN2, stronger effect = lower value 0.86 | locus YPR025C, strain CCL1, stronger effect = lower value 0.991 | locus YPR106W, strain ISR1, stronger effect = lower value 0.98 | locus YPR111W, strain DBF20, stronger effect = lower value 0.975 | strain NNK1, stronger effect = lower value 0.967 | strain TSCII, stronger effect = lower value 0.98

From PubChem BioAssay AID1159580 (chemical genetic matrix, 2015)
